Assay results taken from article PMC7862700, “An all-to-all approach to the identification of sequence-specific readers for epigenetic DNA modifications on cytosine”.

Experiments:
Experiment in all cases: DAPPL (digital affinity profiling via proximity ligation, sequencing); 10 mM Tris-HCl pH 7.5, 50 mM NaCl, 1 mM DTT, 4% glycerol, room temperature, 30 min; GST-TFs on glutathione beads, 16-mer random dsDNA library, 0.1% formaldehyde crosslink after washing; high values mean tight binding
Conditions in all cases: protein: recombinant; tags: N-terminal GST; dsDNA, one strand shown
FLI1 = molecular target: T1, FLI1 (Homo sapiens, UniProt Q01543 1-452)
T1 sequence: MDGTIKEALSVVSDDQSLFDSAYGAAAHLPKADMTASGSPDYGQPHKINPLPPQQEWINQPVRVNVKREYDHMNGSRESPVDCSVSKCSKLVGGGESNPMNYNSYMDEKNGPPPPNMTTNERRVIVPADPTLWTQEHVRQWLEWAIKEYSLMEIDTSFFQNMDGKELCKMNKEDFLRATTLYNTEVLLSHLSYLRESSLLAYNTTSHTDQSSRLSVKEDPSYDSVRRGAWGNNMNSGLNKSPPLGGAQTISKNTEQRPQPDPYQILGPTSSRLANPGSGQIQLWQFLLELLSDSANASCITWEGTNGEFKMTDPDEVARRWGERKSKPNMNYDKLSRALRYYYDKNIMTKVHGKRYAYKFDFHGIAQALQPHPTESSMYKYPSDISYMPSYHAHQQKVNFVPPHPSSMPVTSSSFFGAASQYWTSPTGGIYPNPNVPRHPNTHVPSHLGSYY
Method in brief: (§1)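 Human transcription factors were made in yeast as GST fusions, captured on glutathione beads and barcoded with DNA. With a tag-only sample included, the pool was incubated with 200 nmole of a random double-stranded 16-mer DNA library in Tris/NaCl/DTT/glycerol buffer at room temperature for 30 min, then crosslinked with 0.1% formaldehyde after washing, ligated by proximity, amplified and sequenced. For binding signal, each hexamer's read frequency for a factor is divided by its frequency for the tag-only sample.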

ELK1 = molecular target: T2, ELK1 (Homo sapiens, UniProt P19419 1-428)
T2 sequence: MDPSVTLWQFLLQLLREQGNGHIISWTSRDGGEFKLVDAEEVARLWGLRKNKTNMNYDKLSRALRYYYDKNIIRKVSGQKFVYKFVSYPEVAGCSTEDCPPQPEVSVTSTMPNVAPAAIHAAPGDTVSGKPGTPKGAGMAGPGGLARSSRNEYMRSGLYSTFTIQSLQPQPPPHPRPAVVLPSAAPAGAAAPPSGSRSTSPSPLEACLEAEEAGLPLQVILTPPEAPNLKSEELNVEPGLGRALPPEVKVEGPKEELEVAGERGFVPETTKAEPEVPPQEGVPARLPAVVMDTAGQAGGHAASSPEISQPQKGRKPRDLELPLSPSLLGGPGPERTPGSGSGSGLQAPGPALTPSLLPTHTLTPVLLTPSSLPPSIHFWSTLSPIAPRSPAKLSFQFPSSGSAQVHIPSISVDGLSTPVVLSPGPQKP
Method in brief: as §1

GABPA = molecular target: T3, GABPA (Homo sapiens, UniProt Q06546 1-454)
T3 sequence: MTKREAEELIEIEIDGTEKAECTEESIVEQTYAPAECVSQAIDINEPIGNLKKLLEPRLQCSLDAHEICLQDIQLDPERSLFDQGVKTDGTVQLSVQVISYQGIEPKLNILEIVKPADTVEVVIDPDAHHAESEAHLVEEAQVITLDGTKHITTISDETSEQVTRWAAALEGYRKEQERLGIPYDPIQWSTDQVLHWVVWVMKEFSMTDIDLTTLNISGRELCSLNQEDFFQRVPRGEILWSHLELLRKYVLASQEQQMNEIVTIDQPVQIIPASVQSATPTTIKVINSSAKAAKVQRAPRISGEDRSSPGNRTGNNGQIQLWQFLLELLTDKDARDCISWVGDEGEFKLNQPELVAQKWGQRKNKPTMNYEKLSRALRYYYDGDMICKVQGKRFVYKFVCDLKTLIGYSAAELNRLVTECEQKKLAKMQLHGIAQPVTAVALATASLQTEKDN
Method in brief: as §1

ERG = molecular target: T4, ERG (Homo sapiens, UniProt P11308 1-479)
T4 sequence: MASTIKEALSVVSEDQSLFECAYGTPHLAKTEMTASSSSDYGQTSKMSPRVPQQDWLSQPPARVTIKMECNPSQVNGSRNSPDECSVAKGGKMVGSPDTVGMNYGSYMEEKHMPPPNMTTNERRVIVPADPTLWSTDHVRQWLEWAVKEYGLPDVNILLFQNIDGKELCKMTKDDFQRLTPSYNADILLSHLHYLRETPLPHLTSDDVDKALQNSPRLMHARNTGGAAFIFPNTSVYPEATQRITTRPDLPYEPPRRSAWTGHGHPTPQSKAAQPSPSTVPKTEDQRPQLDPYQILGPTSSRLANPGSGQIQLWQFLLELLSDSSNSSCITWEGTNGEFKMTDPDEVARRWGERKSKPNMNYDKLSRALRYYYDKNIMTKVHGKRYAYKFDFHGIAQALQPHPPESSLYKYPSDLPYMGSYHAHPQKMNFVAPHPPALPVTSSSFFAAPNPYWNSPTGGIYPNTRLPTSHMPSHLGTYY
Method in brief: as §1

ELF1 = ELF1 (Homo sapiens, UniProt P32519 1-619)
Chain of ELF1 (P32519 whole entry): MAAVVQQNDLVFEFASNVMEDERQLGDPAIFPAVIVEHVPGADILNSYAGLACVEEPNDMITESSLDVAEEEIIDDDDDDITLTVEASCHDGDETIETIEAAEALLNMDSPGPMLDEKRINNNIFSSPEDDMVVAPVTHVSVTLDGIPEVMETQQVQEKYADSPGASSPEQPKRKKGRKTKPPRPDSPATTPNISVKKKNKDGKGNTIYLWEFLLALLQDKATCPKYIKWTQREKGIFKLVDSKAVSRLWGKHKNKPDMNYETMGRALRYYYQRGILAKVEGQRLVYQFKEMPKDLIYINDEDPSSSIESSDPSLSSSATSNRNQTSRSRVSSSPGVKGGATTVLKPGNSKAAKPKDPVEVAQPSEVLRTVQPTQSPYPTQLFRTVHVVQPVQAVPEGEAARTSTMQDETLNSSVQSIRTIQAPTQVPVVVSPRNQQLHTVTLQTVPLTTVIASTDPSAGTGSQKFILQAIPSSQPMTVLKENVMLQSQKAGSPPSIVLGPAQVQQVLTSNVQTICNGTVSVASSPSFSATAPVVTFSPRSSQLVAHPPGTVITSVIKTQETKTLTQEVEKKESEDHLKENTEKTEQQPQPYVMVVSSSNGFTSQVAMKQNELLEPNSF
Method in brief: as §1

EHF = molecular target: T5, EHF (Homo sapiens, UniProt Q9NZC4 1-300)
T5 sequence: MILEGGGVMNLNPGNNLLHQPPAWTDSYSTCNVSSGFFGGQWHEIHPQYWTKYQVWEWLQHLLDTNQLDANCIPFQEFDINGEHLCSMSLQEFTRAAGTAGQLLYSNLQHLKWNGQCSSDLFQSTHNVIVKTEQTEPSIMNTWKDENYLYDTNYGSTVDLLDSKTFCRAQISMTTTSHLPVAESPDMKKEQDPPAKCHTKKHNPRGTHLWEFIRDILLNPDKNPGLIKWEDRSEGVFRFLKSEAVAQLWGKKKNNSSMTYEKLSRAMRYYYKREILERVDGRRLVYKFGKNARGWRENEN
Method in brief: as §1

SPIB = SPIB (Homo sapiens, UniProt Q01892 1-262)
Chain of SPIB (Q01892 whole entry): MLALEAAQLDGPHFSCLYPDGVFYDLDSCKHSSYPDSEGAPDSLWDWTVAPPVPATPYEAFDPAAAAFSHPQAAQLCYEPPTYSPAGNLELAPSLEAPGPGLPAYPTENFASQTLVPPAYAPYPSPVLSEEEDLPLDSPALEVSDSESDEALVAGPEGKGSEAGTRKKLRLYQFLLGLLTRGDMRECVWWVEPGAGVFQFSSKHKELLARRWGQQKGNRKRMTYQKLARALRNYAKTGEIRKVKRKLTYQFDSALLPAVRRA
Method in brief: as §1

ELK3 = molecular target: T6, ELK3 (Homo sapiens, UniProt P41970 1-407)
T6 sequence: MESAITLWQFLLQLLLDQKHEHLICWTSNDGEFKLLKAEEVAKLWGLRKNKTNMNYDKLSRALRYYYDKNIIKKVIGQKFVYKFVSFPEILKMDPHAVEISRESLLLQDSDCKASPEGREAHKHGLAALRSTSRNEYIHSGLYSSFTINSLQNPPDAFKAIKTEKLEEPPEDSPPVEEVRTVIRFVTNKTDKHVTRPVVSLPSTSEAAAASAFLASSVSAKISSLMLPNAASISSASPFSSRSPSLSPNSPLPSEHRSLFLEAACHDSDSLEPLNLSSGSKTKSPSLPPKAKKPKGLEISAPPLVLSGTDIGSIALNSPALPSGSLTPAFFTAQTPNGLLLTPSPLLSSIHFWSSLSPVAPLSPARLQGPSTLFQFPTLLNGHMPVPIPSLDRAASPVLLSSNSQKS
Method in brief: as §1

SPI1 = SPI1 (Homo sapiens, UniProt P17947 1-270)
Method in brief: as §1

Sequence	binding signal (FLI1)	binding signal (ELK1)	binding signal (GABPA)	binding signal (ERG)	binding signal (ELF1)	binding signal (EHF)	binding signal (SPIB)	binding signal (ELK3)	binding signal (SPI1)
TCGAAT	1 fold enrichment (6-mer frequency, TF over GST control)	1.09 fold enrichment (6-mer frequency, TF over GST control)	1.12 fold enrichment (6-mer frequency, TF over GST control)	1.08 fold enrichment (6-mer frequency, TF over GST control)	1.11 fold enrichment (6-mer frequency, TF over GST control)	1.02 fold enrichment (6-mer frequency, TF over GST control)	1.07 fold enrichment (6-mer frequency, TF over GST control)	1.15 fold enrichment (6-mer frequency, TF over GST control)	
CTACAG	1.17 fold enrichment (6-mer frequency, TF over GST control)	1.01 fold enrichment (6-mer frequency, TF over GST control)	1.16 fold enrichment (6-mer frequency, TF over GST control)	1.03 fold enrichment (6-mer frequency, TF over GST control)	1.08 fold enrichment (6-mer frequency, TF over GST control)	1.05 fold enrichment (6-mer frequency, TF over GST control)		1.08 fold enrichment (6-mer frequency, TF over GST control)	
AGGTAT	1.06 fold enrichment (6-mer frequency, TF over GST control)	1.06 fold enrichment (6-mer frequency, TF over GST control)	1.07 fold enrichment (6-mer frequency, TF over GST control)	1.04 fold enrichment (6-mer frequency, TF over GST control)	1.04 fold enrichment (6-mer frequency, TF over GST control)		1 fold enrichment (6-mer frequency, TF over GST control)		1.04 fold enrichment (6-mer frequency, TF over GST control)
TCGACG	1.23 fold enrichment (6-mer frequency, TF over GST control)	1.14 fold enrichment (6-mer frequency, TF over GST control)	1.06 fold enrichment (6-mer frequency, TF over GST control)	1.04 fold enrichment (6-mer frequency, TF over GST control)	1.1 fold enrichment (6-mer frequency, TF over GST control)	1.21 fold enrichment (6-mer frequency, TF over GST control)	1.05 fold enrichment (6-mer frequency, TF over GST control)	1.02 fold enrichment (6-mer frequency, TF over GST control)	
TATCAG	1.15 fold enrichment (6-mer frequency, TF over GST control)	1.21 fold enrichment (6-mer frequency, TF over GST control)	1.14 fold enrichment (6-mer frequency, TF over GST control)	1.09 fold enrichment (6-mer frequency, TF over GST control)	1.15 fold enrichment (6-mer frequency, TF over GST control)	1.13 fold enrichment (6-mer frequency, TF over GST control)	1.2 fold enrichment (6-mer frequency, TF over GST control)	1.15 fold enrichment (6-mer frequency, TF over GST control)	
TGTCTG	1 fold enrichment (6-mer frequency, TF over GST control)	1.1 fold enrichment (6-mer frequency, TF over GST control)	1.11 fold enrichment (6-mer frequency, TF over GST control)	1.05 fold enrichment (6-mer frequency, TF over GST control)	1.06 fold enrichment (6-mer frequency, TF over GST control)		1.16 fold enrichment (6-mer frequency, TF over GST control)		1.17 fold enrichment (6-mer frequency, TF over GST control)
ACCCTG	1.05 fold enrichment (6-mer frequency, TF over GST control)	1.09 fold enrichment (6-mer frequency, TF over GST control)	1.06 fold enrichment (6-mer frequency, TF over GST control)	1.05 fold enrichment (6-mer frequency, TF over GST control)	1.13 fold enrichment (6-mer frequency, TF over GST control)		1.09 fold enrichment (6-mer frequency, TF over GST control)	1.24 fold enrichment (6-mer frequency, TF over GST control)	1.05 fold enrichment (6-mer frequency, TF over GST control)
CGCTTG	1.1 fold enrichment (6-mer frequency, TF over GST control)	1.14 fold enrichment (6-mer frequency, TF over GST control)	1.09 fold enrichment (6-mer frequency, TF over GST control)	1.05 fold enrichment (6-mer frequency, TF over GST control)	1.07 fold enrichment (6-mer frequency, TF over GST control)	1.04 fold enrichment (6-mer frequency, TF over GST control)	1.25 fold enrichment (6-mer frequency, TF over GST control)	1.07 fold enrichment (6-mer frequency, TF over GST control)	
AGCATC	1.03 fold enrichment (6-mer frequency, TF over GST control)	1.12 fold enrichment (6-mer frequency, TF over GST control)	1.03 fold enrichment (6-mer frequency, TF over GST control)	1.04 fold enrichment (6-mer frequency, TF over GST control)	1.02 fold enrichment (6-mer frequency, TF over GST control)	1.02 fold enrichment (6-mer frequency, TF over GST control)	1.02 fold enrichment (6-mer frequency, TF over GST control)	1.1 fold enrichment (6-mer frequency, TF over GST control)	
